This note sets out measurements from ChEMBL document CHEMBL3988442, “University of Dundee, Small-Polar-MMV Screening Library” (2021).

The whole screen tested about 48,000 compounds, of which about 13,000 (27%) showed an effect of 50% or more. Some of the results follow.

This test deals with Wolbachia pipientis. The experiment in a line: Anti-Wolbachia Cell-Based Screen. Format: functional. More on the design: scale not given: in the data most compounds retested in dose-response had high values. Particulars: 5 µM.
For the molecule `CCn1ncc2c1C(COC)N(C(=O)CCc1ccccc1)CC2.O=C(O)C(F)(F)F` (stereo not drawn), the “Percent Effect” value is reported as 87.3%.

As for `c1cncc(CNc2cccc(OCCN3CCCCC3)c2)c1`, the “Percent Effect” value stood at 1.449%.

Take `CCc1cnccc1C(=O)NC1CCN(Cc2ccccc2F)CC1`: the “Percent Effect” value worked out at 94.68%.

`COCC(=O)N1CCC2(CC1)CC(N1CCN(C)CC1)CO2` (stereo not drawn): the “Percent Effect” value is recorded as -3.796%.

As for `O=C(C1CCCCO1)N1CCc2ncnc(NCCO)c2CC1` (stereo not drawn), the “Percent Effect” value was -13.54%.

Consider `C1CN(c2nc(C3CC3)no2)CCN(C2CCOCC2)C1`, for which the “Percent Effect” value is given as 3.883%.

`Cc1cc(C)n(C2CCCN(C(=O)CCc3nccs3)C2)n1` (stereo not drawn): the “Percent Effect” value was found to be 95.16%.

As to `COc1ncc(-c2nccn2C(C)CCn2cccn2)cn1` (stereo not drawn), the “Percent Effect” value is -0.87%.

For `CN(Cc1cccc(F)c1)C(=O)CS(=O)(=O)Cc1ccc(Cl)c(Cl)c1`, the “Percent Effect” value amounted to 7.071%.

For `Cc1cccc2[nH]c(C3CCN(C(=O)c4ccc[nH]4)CC3)nc12`, the “Percent Effect” value is recorded as -3.208%.

In the case of `Cn1ccc(NC(=O)CN2C[C@H]3CC[C@@H]2CN(S(C)(=O)=O)C3)n1`, the “Percent Effect” value was 4.015%.

Consider `Cc1cc(NCCn2cccn2)n2ncnc2n1`, for which the “Percent Effect” value was -4.993%.

Take `CSCCNC(=O)C1CCC(=O)N(C2CCCC2)C1` (stereo not drawn): the “Percent Effect” value is -26.76%.

With `CCN(CC1CCOC1)C(=O)Cn1nnn(-c2cccs2)c1=O` (stereo not drawn), the “Percent Effect” value was -8.505%.

In the case of `O=c1oc(-c2ccc(F)cc2)nn1CN1CCCCC1`, the “Percent Effect” value amounted to 107.7%.

`COc1ccccc1CC(=O)NC(CC(=O)O)c1ccc(C)cc1` (stereo not drawn): the “Percent Effect” value was -6.3%.

Consider `C/C(NC(=O)c1cccs1)=C1\C(=O)C[C@@H]2[C@H]1C2(C)C`, for which the “Percent Effect” value amounted to 112.6%.

For the molecule `Cc1ncsc1CN(C)C(=O)C(CC(C)C)N1CCCCC1=O` (stereo not drawn), the “Percent Effect” value is recorded as 12.62%.

On to `Cc1ccc(C(=O)NCCC2CN(C3CCCC3)CCO2)c(C)c1` (stereo not drawn), for which the “Percent Effect” value is recorded as 105.7%.

As for `COc1ccc(F)cc1CSCC(=O)N(C)CCC#N`, the “Percent Effect” value is given as -1.773%.

Regarding `CN(C)C[C@H]1OC[C@@H]2CCN(C(=O)c3ccco3)C[C@@H]21.O=C(O)C(F)(F)F`, the “Percent Effect” value was 5.332%.

On to `COc1ccc(CNC(=O)NCCc2nc(C)c(C)s2)cn1`, for which the “Percent Effect” value was -8.722%.

For the molecule `Cn1nc(C2CCCNC2)c2c(C(=O)NC3CC3)cc(C3CC3)nc21` (stereo not drawn), the “Percent Effect” value was determined as 121.4%.

For `CN(Cc1ccsc1)C(=O)Nc1ccc(S(=O)(=O)N(C)C)cc1`, the “Percent Effect” value is given as 5.237%.

In the case of `Cc1ccc(N2CCC(c3nccn3Cc3cscn3)CC2)nn1`, the “Percent Effect” value was -11.8%.

`CC(C)[C@H](NC(=O)NC1CCS(=O)(=O)C1)C(=O)NCc1cccnc1` (stereo partly drawn): the “Percent Effect” value was 1.711%.

On to `CCc1[nH]ncc1C(=O)N1CCCC(n2nc(C)nc2C)C1` (stereo not drawn), for which the “Percent Effect” value amounted to -3.385%.

With `O=C(O)C(F)(F)F.O=C(O)C(F)(F)F.O[C@@H]1CCN(CC2CCOC2)[C@H]1Cc1cccnc1` (stereo partly drawn), the “Percent Effect” value is on record as 3.217%.

Turning to `CC(C)(O)C1CCCN(C(=O)Nc2nc(-c3ccccc3)ns2)C1` (stereo not drawn), the “Percent Effect” value is given as -3.959%.

Take `Cc1cccc(NC2CCN(C(=O)Nc3ccncc3)CC2)n1`: the “Percent Effect” value turned out to be 110.6%.

Take `Cc1ccc(S(=O)(=O)NC2CNC(=O)C2)cc1C` (stereo not drawn): the “Percent Effect” value is recorded as -5.685%.

On to `COc1ccnc(NC2CCN(CC(=O)N3CCCC3)CC2)n1`, for which the “Percent Effect” value is recorded as -3.698%.

For the molecule `CCc1cc(C)c(C(=O)N2CCCC2CC(=O)c2cnn(C)c2)o1` (stereo not drawn), the “Percent Effect” value is -2.154%.

Turning to `CC(Cn1cccn1)NC(=O)NCc1ccc(C(N)=O)cc1` (stereo not drawn), the “Percent Effect” value is listed as 167.3%.

In the case of `Cc1ccnc(N2CCC(OCCN3CCCCC3)C2)n1` (stereo not drawn), the “Percent Effect” value is 14.04%.

Regarding `CCN(CC)c1ccc(CNC(=O)c2cccc(C)n2)cn1`, the “Percent Effect” value is 13.97%.

In the case of `CCOC(=O)N1[C@@H](c2ccco2)[C@@H](C(=O)NC)C[C@]12CCCCNC2=O`, the “Percent Effect” value stood at 102%.

As to `Cc1ccc(-c2noc(CCC3CCN(C)CC3)n2)nn1`, the “Percent Effect” value was -9.501%.

Consider `Cc1cc(C(=O)N2C[C@H](CO)C[C@H](CN3CCOCC3)C2)cnc1C`, for which the “Percent Effect” value turned out to be 8.759%.

Consider `N#Cc1cnc(NC2CCN(C(=O)C3CC3)CC2)c(Cl)c1`, for which the “Percent Effect” value is recorded as -2.67%.

Regarding `CCOC(=O)c1sc2ccsc2c1CNC(=O)CC`, the “Percent Effect” value was 11.82%.

`CCOc1ncc(NC(=O)c2ccco2)c(OCC)n1`: the “Percent Effect” value was 6.887%.

`COc1ccc(-c2nc3c([nH]2)CCNC3C(=O)O)c2ccccc12` (stereo not drawn): the “Percent Effect” value was found to be -1.412%.

For the molecule `Cc1nonc1CC(=O)N1C[C@@H]2CC[C@H](C1)N(Cc1ccccc1)C2=O`, the “Percent Effect” value is -22.99%.

As to `Nc1nc(NCCO)cc(N2CCc3c([nH]c4ccccc34)C2)n1`, the “Percent Effect” value was found to be 98.87%.

As to `CC(=O)N1CC2(CCN(C(=O)C3CC3)CC2)c2cc(C)ccc21`, the “Percent Effect” value is listed as -2.981%.

On to `COc1ccc(C(CO)NC(=O)Nc2cccc(F)c2)cc1` (stereo not drawn), for which the “Percent Effect” value came to -21.51%.

As for `CCN1CC[C@@H]2OC[C@H](C(=O)NCc3cccs3)C[C@@H]2C1`, the “Percent Effect” value was 91.2%.

Consider `CCCN1CCN(C(=O)CCn2nc(C(F)(F)F)c(Br)c2C)CC1`, for which the “Percent Effect” value amounted to 94.07%.

In the case of `C[C@@H]1CN(c2nc(N)nc3c2CCC3)CC[C@@]1(O)C1CCC1`, the “Percent Effect” value was -3.571%.

Take `Oc1cccc(-c2cc(CC3(N(CC4CC4)CC4CC4)COC3)no2)c1`: the “Percent Effect” value is reported as 2.791%.

On to `Cc1cnn(CC2CCCN2C(=O)c2ccc(Cl)cc2F)c1` (stereo not drawn), for which the “Percent Effect” value is on record as 130.9%.

Regarding `O=C(c1cccn1Cc1cccs1)N1CCC(C(=O)N2CCCC2)CC1`, the “Percent Effect” value is 86.86%.
